Bioassay records as filed in PubChem BioAssay.
A selection: hits, their analogues and other compounds. The true share with any hit is near 9.4%.
Pf growth 48h: inhibits P. falciparum growth in the first generation, 48 h. P. falciparum luciferase growth in erythrocytes, 48 h. Potency, µM (doses to about 28.7 µM), for the others: top-dose activity change, negative = inhibition, actives largely listed as inhibitors. hit rate 5.9% among 310,000. AID 504832; also: % is scaled to controls: 0 for no effect and ±100 for the full control effect
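Firefly luciferase activity from engineered P. falciparum reports growth; inhibitors lower the luminescent signal. Cultures contained 2% hematocrit erythrocytes at 0.1% final parasitemia.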
AMA1 RON2 block: AMA1-RON2 (P. falciparum) interaction inhibition | hit rate 0.2% among 360,000 | Potency, µM (top dose mostly 58.2 µM), inactives show at the top dose activity change, negative = inhibition, most hits filed as inhibitors | AlphaScreen AMA1-biotinylated RON2 peptide binding;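 also: 0% = vehicle wells and -100% = peptide control; nearly all actives have a fitted effect of over 45% in size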
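AMA1 (3D7) with his tag at 25 nM final met compounds first, then biotinylated RON2 peptide at 25 nM; detection used donor plus acceptor beads, 10 µg/mL apiece, read by AlphaScreen after 30 min at room temperature.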
SARS PLpro yeast: SARS-CoV PLP inhibition in yeast; S. cerevisiae expressing SARS-CoV PLpro, growth rescue; Potency, µM (titrated, usually from 32.9 µM), inactives show at the highest dose activity, positive = growth rescue, most hits filed as activators; hit rate 0.19% among 330,000; AID 485353; calls by dose curve; also: 0% is about no effect; nearly all actives have a fitted effect of over 55% in size
Pf growth 96h: P. falciparum growth inhibition at 96 hours; Potency, µM (top dose mostly 28.7 µM), inactives show top-dose activity change, negative = inhibition, actives largely listed as inhibitors; P. falciparum luciferase reporter growth, 96 h; hit rate 6.9% among 320,000; also: % is scaled to controls: 0 for no effect and ±100 for the full control effect
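Infected RBCs, 2% Hct / 0.05% parasitemia final; luciferase-reporter P. falciparum; cpd 96 h, 37 C, 5% CO2; luciferase detection reagent; luminescence.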
* marks the source's active call; other numbers are inactive results; ? = inconclusive; . = not tested or not shown; [ ] = remark or other dose. Unless noted, calls follow the shape of the dose curve; as a rule, active = well fitted curve in the direction sought with a large enough effect; inconclusive = small, poorly fitted or top-dose-only effect, or another doubt; inactive = no such curve, though single readings can be large; an effect the other way counts as inactive or inconclusive. Potency is read from the fitted curve at half-maximal effect.

SMILES | Pf growth 48h | AMA1 RON2 block | SARS PLpro yeast | Pf growth 96h
O=C(CN(C(=O)CNC(=O)c1ccco1)c1ccc2c(c1)OCCO2)NC1CCCCC1 | -12% | -15% | 0% | -23%
CC1=CC(C)(C)N(S(=O)(=O)c2ccc(C)cc2)c2cc(C)ccc21 | . | 0% | -29% | 9.3µM*
O=C(Nc1cccnc1)c1cnn2c(C(F)F)cc(C3CC3)nc12 | 8% | -5% | . | .
CCOc1ccccc1NC(=O)Nc1ccncc1 | 3.3µM* | -4% | 0% | 15%
Cc1nn(Cc2cccc(C(=O)NC34CC5CC(CC(C5)C3)C4)c2)c(C)c1Br | 15µM* | -11% | -52% | 8.3µM*
CC(C)C12CN3CC(C(C)C)(CN(C1)C3c1ccc3c(c1)OCO3)C2=O (stereo not drawn) | ? | 0% | -4% | 25%
CCOC(=O)c1c(NC(=O)Cn2nc([N+](=O)[O-])c(Br)c2C)sc2c1CCC(C)C2 (stereo not drawn) | -27% | -8% | 2% | 0.013µM*
Cc1ccc(NC(=O)c2cccc(OCc3c(C)noc3C)c2)cc1 | . | -14% | -4% | 2%
COc1ccc(-n2c(SCCNCCO)nc3sc4c(c3c2=O)CCCC4)cc1 | 13µM* | 69% | 3% | 9.3µM*
Cc1ccc(C)c(NC(=O)Cn2c(=O)n(-c3ccc(CC(=O)NCC4CCCO4)cc3)c(=O)c3ccccc32)c1 (stereo not drawn) | 16% | . | -3% | 0%
O=S(=O)(/N=C(\c1ccccc1)N1CCOCC1)c1cccs1 | -3% | 1% | 27% | -20%
Nc1c(S(=O)(=O)c2ccccc2)c2nc3ccccc3nc2n1Cc1ccco1 | ? | 11% | -7% | 12µM*
CCS(=O)(=O)c1nc(S(=O)(=O)c2ccc(C)cc2)c(N2CCC(C)CC2)s1 | ? | 7% | 0% | -27%
COC(=O)c1cc(C)nc2c1C(=O)C(=O)C=C2N1CCOCC1 | 13µM* | ? | 11% | -2%
O=C(COc1ncnc2scc(-c3ccc(F)cc3)c12)NCc1ccco1 | . | 6% | 2% | -24%
COc1ccc(/C=C2\COc3ccccc3C2=O)c(OC)c1 | ? | -15% | -7% | 9.3µM*
Cc1ccccc1S(=O)(=O)Cc1ccc(C(=O)NCCCN2CCCC(C)C2)o1 (stereo not drawn) | -2% | 9% | 9% | 2.3µM*
Cn1c(=O)c2c(nc(SCCN3CCOCC3)n2Cc2ccc(Cl)cc2)n(C)c1=O | . | -4% | . | .
Cc1cccc(C)c1-n1nnnc1-c1nc2ccccc2[nH]c1=O | . | -13% | . | .
N#Cc1ccccc1S(=O)(=O)N1CCN(CC(=O)Nc2ccnn2C2CCCC2)CC1 | ? | 20% | -3% | -1%
CCOC(=O)Cc1cnc(NC(=O)CSc2nc(C)cc(C)n2)s1 | 1% | -5% | 1% | 10µM*
O=C(Nc1ccncc1)Nc1ccc(F)cc1F | 9.3µM* | 7% | -2% | 35%
Cn1cccc1C(=O)OCC(=O)NC1CCS(=O)(=O)C1 (stereo not drawn) | 1.5µM* | -6% | 0% | 18%
Cc1ccccc1C[n+]1cccc2ccccc21 | 0.37µM* | 5% | 0% | ?
Cc1ccc(S(=O)(=O)c2c(N)n(Cc3ccco3)c3nc4ccccc4nc23)cc1C | 10µM* | 21% | -2% | .
C/C(=N\O)C(C)(C)NC(=O)Nc1ccc(Cl)cc1 | 15% | 8% | 8% | .
CCOC(=O)CSc1nnc(CNC(=O)c2ccc(S(=O)(=O)N3CCCCC3)cc2)n1C | -5% | -3% | 10% | 33%
CCOC(=O)c1cc2nc(OCC)nc(OCC)c2[nH]1 | . | -1% | . | .
Cc1ccc(C(C)C)c(OCc2nn(CC(=O)c3ccc(Cl)cc3)c3[n+]2CCCCC3)c1 | 12µM* | 3% | -3% | ?
CN(CC(O)CON=C1c2ccccc2-c2ccccc21)S(=O)(=O)c1ccc(Br)cc1 (stereo not drawn) | 6.6µM* | 2% | -15% | ?
